# This excerpt belongs to a sample that is enriched for the strongest signals.
# Assays:
# Experiment in all cases: glycan array binding signal (z-score within array); higher = stronger binding
# Settings in all cases: glycan notation: IUPAC condensed, linker removed
# [1] = biological target: Fuc(a1-2)Gal(b1-3)GlcNAc(b1-2)Man(a1-3)[Fuc(a1-2)Gal(b1-3)GlcNAc(b1-2)Man(a1-6)]Man(b1-4)GlcNAc(b1-4)GlcNAc
# Method in brief: (§1)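 Glycan array data came from 3228 arrays in the Consortium for Functional Glycomics database, and only arrays with an available protein sequence were kept. Glycan names were put into IUPAC-condensed notation, and columns mapping to the same glycan were averaged. The binding signal is a within-array Z-score, averaged across arrays of one protein sequence run at different concentrations or buffers and across linkers. A negative Z-score can be read as non-binding.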
# [2] = biological target: Fuc(a1-2)Gal(b1-4)Glc
# Method in brief: as §1
# [3] = biological target: Fuc(a1-2)Gal(b1-4)Glc6S
# Method in brief: as §1
# [4] = biological target: Fuc(a1-2)Gal6S(b1-4)Glc
# Method in brief: as §1
# [5] = biological target: Fuc(a1-2)[Gal(a1-3)]Gal(b1-4)GlcNAc(b1-3)[Fuc(a1-2)[Gal(a1-3)]Gal(b1-4)GlcNAc(b1-6)]GalNAc
# Method in brief: as §1
# [6] = biological target: Fuc(a1-2)[Gal(a1-3)]Gal(b1-4)GlcNAc(b1-6)GalNAc
# Method in brief: as §1
# [7] = biological target: Fuc(a1-2)[GalNAc(a1-3)]Gal(b1-3)GalNAc(b1-3)Gal(a1-4)Gal(b1-4)Glc
# Method in brief: as §1
# [8] = biological target: Fuc(a1-2)[GalNAc(a1-3)]Gal(b1-4)GlcNAc(b1-2)Man(a1-3)[Fuc(a1-2)[GalNAc(a1-3)]Gal(b1-4)GlcNAc(b1-2)Man(a1-6)]Man(b1-4)GlcNAc(b1-4)[Fuc(a1-6)]GlcNAc
# Method in brief: as §1
# [9] = biological target: Fuc(a1-2)[GalNAc(a1-3)]Gal(b1-4)GlcNAc(b1-3)Gal(b1-4)GlcNAc
# Method in brief: as §1
# [10] = biological target: Fuc(a1-2)[GalNAc(a1-3)]Gal(b1-4)GlcNAc(b1-3)Gal(b1-4)GlcNAc(b1-3)Gal(b1-4)GlcNAc
# Method in brief: as §1
# [11] = biological target: Fuc(a1-2)[GalNAc(a1-3)]Gal(b1-4)GlcNAc(b1-6)GalNAc
# Method in brief: as §1
# [12] = biological target: Fuc(a1-2)[GalNAc(a1-4)]Gal(b1-4)GlcNAc
# Method in brief: as §1
# [13] = biological target: Fuc(a1-3)[Gal(b1-4)]GlcNAc(b1-2)Man
# Method in brief: as §1
# [14] = biological target: Fuc(a1-3)[Gal(b1-4)]GlcNAc(b1-3)Gal(b1-4)[Fuc(a1-3)]GlcNAc(b1-3)Gal(b1-4)[Fuc(a1-3)]GlcNAc
# Method in brief: as §1
# [15] = biological target: Fuc(a1-3)[Gal(b1-4)]GlcNAc6S
# Method in brief: as §1
# [16] = biological target: Gal(a1-6)Glc
# Method in brief: as §1
# [17] = biological target: Gal(b1-3)GalNAc
# Method in brief: as §1
# [18] = biological target: Gal(b1-3)GlcNAc(b1-2)[Gal(b1-3)GlcNAc(b1-6)]Man(a1-6)[Gal(b1-3)GlcNAc(b1-2)Man(a1-3)]Man(b1-4)GlcNAc(b1-4)GlcNAc
# Method in brief: as §1
# [19] = biological target: Gal(b1-3)GlcNAc(b1-3)Gal(b1-4)Glc
# Method in brief: as §1
# [20] = biological target: Gal(b1-3)GlcNAc(b1-3)Gal(b1-4)GlcNAc(b1-2)[Gal(b1-3)GlcNAc(b1-3)Gal(b1-4)GlcNAc(b1-6)]Man(a1-6)[Gal(b1-3)GlcNAc(b1-3)Gal(b1-4)GlcNAc(b1-2)Man(a1-3)]Man(b1-4)GlcNAc(b1-4)[Fuc(a1-6)]GlcNAc
# Method in brief: as §1
# [21] = biological target: Gal(b1-3)GlcNAc(b1-6)GalNAc
# Method in brief: as §1
# [22] = biological target: Gal(b1-3)[Neu5Ac(b2-6)]GalNAc
# Method in brief: as §1
# [23] = biological target: Gal(b1-4)GlcNAc(b1-2)Man(a1-3)[Gal(b1-4)GlcNAc(b1-2)Man(a1-6)][GlcNAc(b1-4)]Man(b1-4)GlcNAc(b1-4)[Fuc(a1-6)]GlcNAc
# Method in brief: as §1
# [24] = biological target: Gal(b1-4)GlcNAc(b1-2)Man(a1-6)[GlcNAc(b1-2)Man(a1-3)]Man(b1-4)GlcNAc(b1-4)GlcNAc
# Method in brief: as §1
# [25] = biological target: Gal(b1-4)GlcNAc(b1-2)Man(a1-6)[Man(a1-3)]Man(b1-4)GlcNAc(b1-4)GlcNAc
# Method in brief: as §1
# [26] = biological target: Gal(b1-4)GlcNAc(b1-2)[Gal(b1-4)GlcNAc(b1-4)]Man(a1-3)[Gal(b1-4)GlcNAc(b1-2)[Gal(b1-4)GlcNAc(b1-6)]Man(a1-6)]Man(b1-4)GlcNAc(b1-4)GlcNAc
# Method in brief: as §1
# [27] = biological target: Gal(b1-4)GlcNAc(b1-3)Gal(b1-3)GlcNAc
# Method in brief: as §1
# [28] = biological target: Gal(b1-4)GlcNAc(b1-3)Gal(b1-4)GlcNAc(b1-3)Gal(b1-4)GlcNAc(b1-2)Man(a1-3)[Gal(b1-4)GlcNAc(b1-3)Gal(b1-4)GlcNAc(b1-3)Gal(b1-4)GlcNAc(b1-2)Man(a1-6)]Man(b1-4)GlcNAc(b1-4)GlcNAc
# Method in brief: as §1
# [29] = biological target: Gal(b1-4)GlcNAc(b1-6)GalNAc
# Method in brief: as §1
binder,measurement,setting,value
GS13686A-pdi-553-26-553 (Parabacteroides distasonis) (protein) NENPDKPTDDVNYNMNEPRLASTLRGGLIIEGNVEQRLKPLQIDFYSQMTVDGGGWGTKNYIQDDEWNNLVWEEYLKQIASINIVIRSLTEKDKDAYANTIAFARIWRVYVHTLAADKFGPMPFPAYEIVEANPPYKSLKDIYDEYFRELDAAINGFNDSAQPIFSDAGIDLIYKNDVSKWKRFANSLRLRLAVRLTEVDQEKCIAEANAAISSPAGLISDKADNAYMPPKADGSWGQDYNYTMFQITWSGPICMSKSVEKLVTNIGGVAWPQGVVNQTSGVAVSSVHPEKVDPRAPKIFQPGIENGDWKGLVYGPKAEEANTGIYQSKQCAELGFIIKDGYPYKSRPYDLFLSEEVHFLKAELYARGFIAGDAKSEYEAGVRASFATWGVTSEVDDYLTSTEKNEAGTSARYDDQQGAGNTALEKIITQKYIAGIPDLAQEGWNDKRRLNLPRLDVAVYRDQAVYNNNDKDILKSANFIKRMRYPTKESLINATEYEKGKSMLGGKGDIVSTPLWWDKNSNYCTSSK,glycan array binding signal (z-score),[1],0.144
same,glycan array binding signal (z-score),[2],-0.076
same,glycan array binding signal (z-score),[3],0.03
same,glycan array binding signal (z-score),[4],-0.226
same,glycan array binding signal (z-score),[5],0.003
same,glycan array binding signal (z-score),[6],0.081
same,glycan array binding signal (z-score),[7],-0.124
same,glycan array binding signal (z-score),[8],0.023
same,glycan array binding signal (z-score),[9],0.224
same,glycan array binding signal (z-score),[10],0.041
same,glycan array binding signal (z-score),[11],-0.281
same,glycan array binding signal (z-score),[12],1.95
same,glycan array binding signal (z-score),[13],-0.253
same,glycan array binding signal (z-score),[14],-0.035
same,glycan array binding signal (z-score),[15],-0.276
same,glycan array binding signal (z-score),[16],0.108
same,glycan array binding signal (z-score),[17],0.011
same,glycan array binding signal (z-score),[18],0.046
same,glycan array binding signal (z-score),[19],-0.082
same,glycan array binding signal (z-score),[20],1.83
same,glycan array binding signal (z-score),[21],1.97
same,glycan array binding signal (z-score),[22],1.03
same,glycan array binding signal (z-score),[23],1.35
same,glycan array binding signal (z-score),[24],0.027
same,glycan array binding signal (z-score),[25],-0.04
same,glycan array binding signal (z-score),[26],2.01
same,glycan array binding signal (z-score),[27],-0.133
same,glycan array binding signal (z-score),[28],0.45
same,glycan array binding signal (z-score),[29],-0.056

# Source: the supplement of paper PMC8728848
